Where a name gives a salt, the structure may show the parent alone.
test system: S. cerevisiae BY4741 (wild-type), vegetative growth in YPD; test: growth sensitivity score (doubling time z-score vs DMSO controls); higher = slower growth, strongly negative scores also mark growth inhibition (complete suppression), active = hit call of the paper; in the data active = 2 or more and inactive = the rest
In short: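 Optical density of Saccharomyces cerevisiae cultures in microtiter plates was followed every 15 min for 24 hours after seeding at an OD600 of 0.065. Eight solvent-only wells were run per experiment. Growth sensitivity scores were found by subtracting the solvent-only mean from the compound mean and dividing by the solvent-only standard deviation.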

SMILES	growth sensitivity score
Cc1ncc([N+](=O)[O-])n1CCO [Metronidazole] (stock concentration (mM, diluted 1:100): 10)	-0.2 (inactive)
C=CC[C@@H]1/C=C(\C)C[C@H](C)C[C@H](OC)[C@H]2O[C@@](O)(C(=O)C(=O)N3CCCC[C@H]3C(=O)O[C@H](/C(C)=C/[C@@H]3CC[C@@H](O)[C@H](OC)C3)[C@H](C)[C@@H](O)CC1=O)[C@H](C)C[C@@H]2OC [Tacrolimus] (stock concentration (mM, diluted 1:100): 10)	12 (active)
CCC(=O)O[C@]1(C(=O)SCF)[C@H](C)C[C@H]2[C@@H]3C[C@H](F)C4=CC(=O)C=C[C@]4(C)[C@@]3(F)[C@@H](O)C[C@@]21C [Fluticasone propionate] (stock concentration (mM, diluted 1:100): 10)	-0.58 (inactive)
C[C@]12CC[C@@H]3c4ccc(OS(=O)(=O)O)cc4CC[C@H]3[C@@H]1CCC2=O (stock concentration (mM, diluted 1:100): 10)	-0.87 (inactive)
O=C(c1ccccc1)c1ccc2n1CCC2C(=O)O (centres undefined) [Toradol] (stock concentration (mM, diluted 1:100): 6.8)	0.91 (inactive)
NNCCc1ccccc1 [Phenelzine sulfate salt] (stock concentration (mM, diluted 1:100): 10)	0.3 (inactive)
CC(C)NCC(O)COc1ccc(CCOCC2CC2)cc1 (centres undefined) [Betaxolol hydrochloride] (stock concentration (mM, diluted 1:100): 10)	0.42 (inactive)
CC(C)C[C@H](NC(=O)[C@@H](COC(C)(C)C)NC(=O)[C@H](Cc1ccc(O)cc1)NC(=O)[C@H](CO)NC(=O)[C@H](Cc1c[nH]c2ccccc12)NC(=O)[C@H](Cc1cnc[nH]1)NC(=O)[C@@H]1CCC(=O)N1)C(=O)N[C@@H](CCCNC(=N)N)C(=O)N1CCC[C@H]1C(=O)NNC(N)=O [Goserelin acetate] (stock concentration (mM, diluted 1:100): 9.6)	-0.77 (inactive)
Clc1ccc2c(c1)CCc1cccnc1C2=C1CCNCC1 [Desloratadine] (stock concentration (mM, diluted 1:100): 10)	-0.47 (inactive)
COc1cccc2c1C(=O)c1c(O)c3c(c(O)c1C2=O)C[C@@](O)(C(=O)CO)C[C@@H]3O[C@H]1C[C@H](N)[C@H](O)[C@H](C)O1 [Doxorubicin hydrochloride] (stock concentration (mM, diluted 1:100): 9.4)	51 (active)
CC[C@@H]1C(=O)OC[C@@H]1Cc1cncn1C [Pilocarpine hydrochloride] (stock concentration (mM, diluted 1:100): 10)	0.72 (inactive)
CN(Cc1cnc2nc(N)nc(N)c2n1)c1ccc(C(=O)N[C@@H](CCC(=O)O)C(=O)O)cc1 [Methotrexate] (stock concentration (mM, diluted 1:100): 14.6)	-0.16 (inactive)
CC(C(O)c1ccc(O)cc1)N1CCC(Cc2ccccc2)CC1 (centres undefined) [Ifenprodil] (stock concentration (mM, diluted 1:100): 9.2)	3.06 (active)
CN(C)CCc1c[nH]c2ccc(Cn3cncn3)cc12 [Rizatriptan benzoate] (stock concentration (mM, diluted 1:100): 10)	-0.18 (inactive)
O=C(O[C@@H]1Cc2c(O)cc(O)cc2O[C@@H]1c1cc(O)c(O)c(O)c1)c1cc(O)c(O)c(O)c1 [Epigallocatechin gallate] (stock concentration (mM, diluted 1:100): 10)	0.97 (inactive)
CN(C)CCC=C1c2ccccc2COc2ccccc21 [Doxepin] (stock concentration (mM, diluted 1:100): 10)	1.16 (inactive)
CC#C[C@]1(O)CC[C@H]2[C@@H]3CCC4=CC(=O)CCC4=C3[C@@H](c3ccc(N(C)C)cc3)C[C@@]21C [Mifepristone] (stock concentration (mM, diluted 1:100): 10)	-2.51
CC(C(=O)O)c1ccc(-c2ccccc2)c(F)c1 (centres undefined) [Flurbiprofen] (stock concentration (mM, diluted 1:100): 11.4)	0.01 (inactive)
CNCC[C@H](Oc1cccc2ccccc12)c1cccs1 [Duloxetine hydrochloride] (stock concentration (mM, diluted 1:100): 8.9)	21.8 (active)
COC(=O)C1=C(C)NC(C)=C(C(=O)OCC(C)C)C1c1ccccc1[N+](=O)[O-] (centres undefined) [Nisoldipine] (stock concentration (mM, diluted 1:100): 10)	57 (active)
Nc1c2c(nc3ccccc13)CCCC2 [Tacrine hydrochloride] (stock concentration (mM, diluted 1:100): 9)	2.93 (active)
O=C1N(c2ccccc2)c2ccccc2C1(Cc1ccncc1)Cc1ccncc1 (stock concentration (mM, diluted 1:100): 10)	1.8 (inactive)
CCCN[C@H]1CCc2nc(N)sc2C1 [Pramipexole] (stock concentration (mM, diluted 1:100): 10)	-0.06 (inactive)
O=C1CCc2ccc(OCCCCN3CCN(c4cccc(Cl)c4Cl)CC3)cc2N1 [Aripiprazole] (stock concentration (mM, diluted 1:100): 10)	117 (active)
OC[C@H]1O[C@@H](n2cnc3c(N[C@H]4CCC[C@@H]4O)ncnc32)[C@@H](O)C1O (some centres undefined) (stock concentration (mM, diluted 1:100): 10)	-0.79 (inactive)
CN1CCCC(n2nc(Cc3ccc(Cl)cc3)c3ccccc3c2=O)CC1 (centres undefined) [Azelastine hydrochloride] (stock concentration (mM, diluted 1:100): 9.1)	0.19 (inactive)
NC(N)=NC(=O)c1nc(Cl)c(N)nc1N (stock concentration (mM, diluted 1:100): 8.2)	1.27 (inactive)
C[C@@H]1O[C@@H](OC[C@H]2O[C@@H](Oc3c(-c4ccc(O)c(O)c4)oc4cc(O)cc(O)c4c3=O)[C@H](O)[C@@H](O)[C@@H]2O)[C@H](O)[C@H](O)[C@H]1O [Rutin] (stock concentration (mM, diluted 1:100): 10)	-2.67
CC(C)(C#N)c1cc(Cn2cncn2)cc(C(C)(C)C#N)c1 [Anastrozole] (stock concentration (mM, diluted 1:100): 10)	-0.82 (inactive)

Reference: the supplement of paper PMC3414501
